Experimental data taken from PubChem BioAssay (NCATS).
Results filed as inconclusive are left out. A call without a number means that no potency is given here. Active and inactive are the calls of the source. Calls follow the shape of the dose curve; as a rule, active = well fitted inhibition curve with a large enough effect; inconclusive = small, poorly fitted or top-dose-only effect; inactive = no such curve, though single readings can be large or run the other way.

molecular target: Muscarinic acetylcholine receptor M1 (Rattus norvegicus) (UniProt P08482); assay: qHTS Assay for Antagonists of Acetylcholine Muscarinic M1 Receptor: Measurement of IP-One Response (AID 944); details: CHO-M1 cells, IP-One HTRF, antagonist mode; series mostly up to 46.1 µM; also: nearly all actives have a fitted effect of over 75% in size
Excerpt: NIH Molecular Libraries Screening Centers Network [MLSCN]
NIH Chemical Genomics Center [NCGC]
Acetylcholine muscarinic M1 receptor is a G-protein coupled receptor (GPCR) coupling to the Gq G protein. It is mainly expressed in brain and functionally related to the learning and memory processes. The agonists of this receptor have the potential for the treatment of Alzheimer's disease and cognitive impairments associated with Schizophrenia.
Upon an activation of the M1 receptor, phosholipase C (PLC) is activated to produce inositol 1,4,5-trisphosphate (IP3) and diacyl glycerol (DAG). The IP3 is very rapidly hydrolyzed to IP2, IP1 and then inositol by a series of enzymes and Ca2+ is quickly pumped back into ER by the calcium pump on the ER membrane, which effectively switches off the IP3 and Ca2+ signaling. For compound screen, the changes in intracellular free Ca2+ concentration can be measured by the fluorescence calcium dye such as Fura-2, Fluo-3 and Fluo-4 with a fluorescence kinetic plate reader. IP1 or total IPs including IP1, IP2 and IP3 are usually measured as an alternative method for assessing the function of Gq-coupled GPCRs. We have applied a time-resolved fluorescence based (TR-FRET) IP1 assay in which an IP1 specific antibody is used to detect the labeled IP1 tracer. When the cell lysate contains the elevated IP1, the TR-FRET between the labeled antibody and IP1 tracer is disrupted resulting in a reduction in the total signal. Since the TR-FRET is used, a homogenous assay with out cell wash and medium change is possible which also can be miniaturized into the high density format for HTS.
We have obtained a M1-CHO cell line transfected with rat acetylcholine M1 receptor and optimized this IP-One assay with this cell line for compound screening as a counter-screen assay for other Gq-coupled GPCRs.
NCGC Assay Protocol Summary:
The CHO-M1 (CHO-M1) cell line transfected with the rat acetylcholine muscarinic M1 receptor was obtained from American Type Culture Collection (ATCC). The cells were maintained in call culture flasks with F12 Kaighn's media (Invitrogen) supplemented with 10 % FBS, 100 units/ml penicillin, 100 ug/ml streptomycin and 250 ug/ml geneticin (Invitrogen) at 37C, 5 % CO2 in a humidified atmosphere. At 90-95 % confluence, the cells were then detached in 15 ml 0.25 % trypsin by 3 minutes incubation at 37C and centrifuged at 1000 RPM to remove the trypsin solution. The resulting cell pellet was resuspended in the cell freezing media containing 10 % DMSO (Invitrogen) at a density of 4 x 10^7 cells/ml. The aliquots of cells at 0.5 - 1 ml per vial were frozen down slowly at 1 degree C/min using a Cryo 1 degree C freezing container in the presence of isopropanol (Nalgene Nunc, Rochster, NY) overnight in a -80C freezer. The frozen cells were then transferred to liquid nitrogen for the storage up to one year.
The resuspended frozen cells were plated at 3 ul/well with 2000 cells in the black, tissue culture treated, clear bottom 1536-well plates. The cells were cultured at 37C, 5 % CO2 for overnight to allow the cells recovering from the frozen state. 20 nl/well of compound in DMSO solution was added to the assay plate and incubated for 10 min. Carbachol was prepared in stimulation buffer (10mM Hepes, 1mM CaCl2, 0.5 mM MgCl2, 4.2 mM KCl, 146 mM NaCl, 5.5 mM glucose 50mM LiCl 50mM pH7.4) which was added to the assay plate at 1 ul/well. After an incubation with carbachol at 37C, 5 % CO2 for 30 min, all the wells in the assay plate were added with 1 ul/well of d2 conjugated IP1 (d2-IP1) and 1 ul/well of Eu+ cryptate conjugated anti-IP1 antibody (Eu+-Ab), both from the IP-One kit (Cisbio USA., Inc.). After 10 min incubation at the room temperature, the assay plates were measured in the HTRF detection mode in ViewLux plate reader (Ex=337 nm. Em(1)=620 and Em(2)=665 nm)
1536-well assay protocol:
(1) 4 ul/well containing 2000 M1-CHO cells in 1536 tissue culture treated white plate
(3) Add 23 nl compound diluted in DMSO
[…]
Potency is read from the fitted curve at half-maximal effect.

Muscarinic acetylcholine receptor M1 (Rattus norvegicus), sequence (P08482 whole entry, looked up): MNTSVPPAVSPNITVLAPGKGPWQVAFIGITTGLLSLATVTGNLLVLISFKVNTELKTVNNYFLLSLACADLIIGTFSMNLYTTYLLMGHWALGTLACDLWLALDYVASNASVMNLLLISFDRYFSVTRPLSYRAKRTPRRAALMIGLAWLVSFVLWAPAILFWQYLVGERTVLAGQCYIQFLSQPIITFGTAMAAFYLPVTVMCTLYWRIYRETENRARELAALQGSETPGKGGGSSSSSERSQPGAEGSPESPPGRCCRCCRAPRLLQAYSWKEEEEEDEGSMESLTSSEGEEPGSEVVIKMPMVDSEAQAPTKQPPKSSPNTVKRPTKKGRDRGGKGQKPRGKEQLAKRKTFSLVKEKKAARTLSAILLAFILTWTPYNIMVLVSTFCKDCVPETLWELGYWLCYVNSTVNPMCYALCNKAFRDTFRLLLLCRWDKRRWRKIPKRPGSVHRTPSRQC

Row | Structure (SMILES) | Potency
1 | CC(C)NCC(O)COc1ccc(COCCOC(C)C)cc1 (centres undefined) | inactive
2 | O=c1n(CCCN2CCN(c3cccc(Cl)c3)CC2)nc2ccccn12 | inactive
3 | NCCc1ccc(O)c(O)c1 | inactive
4 | Cc1ccc(N(CC2=NCCN2)c2cccc(O)c2)cc1 | inactive
5 | CCOC(=O)C1=C[C@@]2(CC)CCCN3CCc4c(n1c1ccccc41)[C@H]32 | inactive
6 | C[C@]12CCC(=O)C=C1CC[C@@H]1[C@@H]2[C@@H](O)C[C@@]2(C)[C@H]1CC[C@]2(O)C(=O)CO | inactive
7 | Nc1ccc(S(=O)(=O)Nc2ccnn2-c2ccccc2)cc1 | inactive
8 | CC(C)(Sc1ccc(CCN(CCCCC2CCCCC2)C(=O)NC2CCCCC2)cc1)C(=O)O | inactive
9 | OC(CN1CCC(Cc2ccc(F)cc2)CC1)c1ccc(Cl)cc1 (centres undefined) | 7.94 µM (active)
10 | C1COC(NC(C2CC2)C2CC2)=N1 | inactive
11 | CCCCNc1cc(C(=O)O)cc(S(N)(=O)=O)c1Oc1ccccc1 | inactive
12 | Cc1[nH]c(=O)c(C#N)cc1-c1ccc2nccn2c1 | inactive
13 | CNC[C@H](O)c1cccc(O)c1 | inactive
14 | N=c1nc(N2CCCCC2)cc(N)n1O | inactive
